This note sets out measurements from PubChem BioAssay AID651687 (Broad Institute, 2012).

Structures are written as SMILES. Where “and” joins values, the source holds several entries; their conditions need not be identical. Equal values may be shown once. Screen size: about 350,000 compounds; about 600 (0.17%) were called active. Only a selection was taken, and actives are over-represented in it overall. Unmarked numbers belong to inactive results.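 The calls were made as follows: active = every replicate shows inhibition of at least 40%; inconclusive = mean inhibition at least 40% but some replicate below; inactive = the rest.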

This assay is described as follows: compounds lowering acetylated PGC1a in cells – cell-based, U2OS, AlphaScreen, inhibitor mode, primary screen (AID 651687).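 Also: 0% = neutral control wells and 100% = positive control wells.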 The following applies: U2OS PGC1a acetylation, AlphaScreen anti-acetyl-lysine; at 15.6 µM; stronger effect = higher value; with virally co-expressed GCN5 acetyltransferase. For orientation: Bead proximity is the source of the signal in Alpha formats.
Usually inhibition stands for the change of the read-out against control, counted positive when it falls. In the case of `COCC(=O)N1CC(=O)N2[C@H](C1)[C@@H](c1ccc(C#Cc3cccc(OC)c3)cc1)[C@@H]2CO`, the inhibition is -0.955%.
The value for `COc1ccc(S(=O)(=O)Nc2ccc3c(c2)C(=O)N([C@H](C)CO)C[C@H](C)[C@@H](CN(C)Cc2ccccc2)OCCCC[C@@H](C)O3)cc1` was -2.9%; that for `COCC(=O)Nc1ccc2c(c1)OC[C@@H](C)N(C(=O)c1cnccn1)C[C@H](C)[C@@H](OC)CN(C)C2=O` was -1.16%; that for `C/C(Cc1ccccc1)=N\NC(=O)CNC(=O)c1ccccc1Cl` was 5.72%.
As for `CN1/C(=C\C(=O)c2oc3ccccc3c2N)C(C)(C)c2ccccc21`, the figure is 86.9% (active); as for `CCNC(=O)C[C@@H]1CC[C@@H]2[C@@H](COc3ccc(NC(=O)Nc4ccccc4F)cc3C(=O)N2C)O1`, 2.36%.
The value for `COc1ccccc1C#Cc1cnc2c(c1)C(=O)N([C@@H](C)CO)C[C@@H](C)[C@H](CN(C)C(=O)CN(C)C)O2` was -1.48%.
For the compound `O=C(C[C@@H]1C[C@@H]2c3cc(NC(=O)Nc4ccccc4F)ccc3O[C@@H]2[C@@H](CO)O1)NCCc1ccccc1`, the inhibition is 9.83%.
The value for `CCCC(=O)Nc1ccc2c(c1)C(=O)N(C)[C@@H]1CC[C@H](CC(=O)NCCN3CCCCC3)O[C@@H]1CO2` was 1.12%; that for `CC[C@H]1CN2CCc3cc(OC)c(OC)cc3[C@@H]2C[C@@H]1C[C@H]1NCCc2cc(OC)c(OC)cc21` was 83.7% (active); that for `O=C(Nc1ccc2ccccc2c1[N+](=O)[O-])c1ccccc1` was 14%.
The value for `COc1ccccc1N1CCC(N2CCN(CC(C)(C)C)C(CCO)C2)CC1` (configuration not stated) was 10.6%.
As for `Cc1noc(C)c1NC(=O)Nc1ccc2c(c1)C(=O)N([C@H](C)CO)C[C@@H](C)[C@@H](CN(C)S(=O)(=O)c1ccc(Cl)cc1)OCCCC[C@H](C)O2`, the figure is 0.953%; as for `COCC(=O)N1[C@H](CO)[C@@H](c2ccccc2)C12CN(Cc1cc(F)ccc1F)C2`, 3.15%; as for `CC(C)NC(=O)Nc1ccc2c(c1)C(=O)N([C@H](C)CO)C[C@H](C)[C@@H](CN(C)Cc1ccc3c(c1)OCO3)OCCCC[C@H](C)O2`, 4.63%.
As for `C[C@@H]1CN([C@H](C)CO)C(=O)c2cc(NC(=O)Nc3ccc(F)cc3)ccc2O[C@@H](C)CCCCO[C@@H]1CN(C)S(=O)(=O)c1cn(C)cn1`, the inhibition was -2.5%.
As for `COCC(=O)N1CC2(CN(C(=O)c3cccnc3)C2)c2c([nH]c3cc(OC)ccc23)[C@H]1CO`, the figure is 3.03%.
As for `Cc1ccc(S(=O)(=O)N[C@@H]2CC[C@@H](CCn3cc(C(C)C)nn3)O[C@H]2CO)cc1`, the figure is -5.62%; as for `COc1cc(NC(=O)c2[nH]cnc2C(N)=O)cc(C(=O)Nc2cccc(C(F)(F)F)c2)c1`, 62.8% (active); as for `CCCN(C)C[C@@H]1OCCCC[C@@H](C)Oc2ccc(NC(=O)Nc3ccc(C(F)(F)F)cc3)cc2C(=O)N([C@H](C)CO)C[C@H]1C`, -1.97%.
As for `C/C=C/c1ccccc1[C@@H]1[C@@H](C#N)N(C(=O)Cc2ccccn2)[C@H]1CO`, the inhibition was -0.046%.
The value for `O=C(O)c1ccc2c(=O)n3c(nc2c1)/C(=C/c1ccc(Cl)c([N+](=O)[O-])c1)CC3` was 12.5%; that for `O=C(C1CCCC1)N1CC(=O)N2[C@@H](CO)[C@H](c3ccc(C#CC4CCCC4)cc3)[C@@H]2C1` was -10.1%; that for `C[C@@H]1CN([C@H](C)CO)C(=O)c2cc(NC(=O)c3ccccc3)ccc2O[C@@H](C)CCCCO[C@H]1CN(C)S(=O)(=O)c1ccccc1` was 0.633%.
As for `CC(C)NC(=O)N(C)C[C@H]1Oc2c(NS(C)(=O)=O)cccc2C(=O)N([C@@H](C)CO)C[C@H]1C`, the figure is 3.18%; as for `COc1ccccc1C(=O)Nc1ccc2c(c1)OC[C@@H](C)NC[C@H](C)[C@@H](OC)CN(C)C2=O`, -5.63%; as for `S=C1NC(c2ccccc2)=NCN1c1ccc(Br)cc1`, 80.9% (active).
As for `COc1ccccc1S(=O)(=O)N[C@@H]1C=C[C@H](CC(=O)N2CCN(C)CC2)O[C@@H]1CO`, the figure is 6.82%.
With `O=C(C[C@H]1C[C@@H]2c3cc(NC(=O)c4ccc5c(c4)OCO5)ccc3O[C@@H]2[C@@H](CO)O1)NCc1cccnc1`, the inhibition was -3.47%.
The value for `C/C(=C\c1ccccc1)C1NC(=O)c2c(sc3c2CCCC3)N1` (configuration not stated) was 6.29%; that for `CNC[C@H]1Oc2cc(C#CC3CCCC3)ccc2S(=O)(=O)N([C@H](C)CO)C[C@@H]1C` was -10.8%.
The value for `C[C@H](CO)N1C[C@H](C)[C@@H](CN(C)S(=O)(=O)c2cccs2)OCc2ccccc2-c2ccccc2C1=O` was -0.156%.
For the compound `COc1ccc(S(=O)(=O)N(C)C[C@@H]2Oc3ccc(NC(=O)Cc4cn(C)c5ccccc45)cc3C(=O)N([C@H](C)CO)C[C@H]2C)cc1`, the inhibition is -8.14%.
Take `CO[C@H]1CN(C)C(=O)c2cc(NC(=O)c3nc4ccccc4s3)ccc2OC[C@H](C)N(Cc2cccnc2)C[C@@H]1C`: the inhibition was 7.17%.
The value for `Cc1ccc(S(=O)(=O)Nc2ccc3c(c2)C(=O)N([C@@H](C)CO)C[C@H](C)[C@@H](CN(C)Cc2ccc4c(c2)OCO4)O3)cc1` was 1.59%.
As for `Cc1ccc(C)n1NC(=O)c1ccc([N+](=O)[O-])cc1`, the figure is 2.46%; as for `C[C@@H]1CN([C@@H](C)CO)C(=O)c2cc(NC(=O)CCCCCC(=O)Nc3ccccc3N)ccc2O[C@@H](C)CCCCO[C@@H]1CN(C)CC1CCCCC1`, 3.98%.
The value for `Cc1[nH]c2ccc(C(=O)N3CCN(C)CC3)cc2c1C` was 1.27%; that for `O=C(CC(F)(F)F)N1C[C@H]2[C@@H](c3ccccc31)[C@H](CO)N2C(=O)Cc1ccccc1` was 9.3%; that for `C[C@@H]1CCCCO[C@@H](CN(C)C(=O)Cc2ccccc2)[C@H](C)CN([C@@H](C)CO)C(=O)c2cc(NC(=O)Nc3ccc4c(c3)OCO4)ccc2O1` was -5.63%.
Consider `O=C(C[C@H]1C=C[C@@H](NC(=O)c2cnccn2)[C@H](CO)O1)NCc1ccccc1F`, for which the inhibition is -3.99%.
The value for `O=C(C1CCCC1)N1CC(=O)N2[C@H](CO)[C@H](c3ccc(Br)cc3)[C@@H]2C1` was -9%; that for `CCCNC(=O)C[C@H]1CC[C@H]2[C@@H](COC[C@H](O)CN2C(=O)CC)O1` was 3.49%.
The value for `Cc1ccc(S(=O)(=O)NC[C@H]2CC[C@@H]3[C@@H](CN3Cc3ccccc3C(=O)O)O2)cc1` was -6.11%; that for `COc1ccc(-c2ccc(CCC(=O)O)n2-c2ccc(O)cc2)cc1` was 1.05%; that for `N#Cc1ccc(-c2ccc([C@@H]3[C@H]4CNC[C@@H]3N4Cc3ccc4c(c3)OCO4)cc2)cc1` was 48.1% (active).
As for `Clc1ccc(C[n+]2cc(-c3ccccc3)n3c2CCC3)cc1`, the figure is -17.2%; as for `N#C[C@H]1[C@H](c2ccc(-c3cccc(F)c3)cc2)[C@@H](CO)N1C(=O)NC1CCCC1`, 4.29%.
On to `O=[N+]([O-])c1c(NCCO)cc(Sc2nc3ccccc3s2)c2nonc12`, for which the inhibition is 45% (active).
The value for `C[C@H]1CN([C@@H](C)CO)C(=O)c2cc(NC(=O)Nc3ccccc3)ccc2O[C@H]1CN(C)S(C)(=O)=O` was -6.24%; that for `COCCCn1c(CCC(=O)O)ccc1-c1ccc(F)cc1` was -1.42%.
As for `C[C@@H]1CN([C@H](C)CO)C(=O)c2cccc(NC(=O)c3nc4ccccc4s3)c2O[C@@H]1CN(C)Cc1ccc(Oc2ccccc2)cc1`, the figure is 16.2%; as for `CN1c2ccc(-c3cccc(F)c3)cc2[C@H]2[C@H](CCN2C(=O)c2cccc(F)c2)[C@H]1CO`, -7.12%.
For the compound `C[C@@H]1CN([C@H](C)CO)C(=O)Cc2cc(NC(=O)Cn3cnnn3)ccc2O[C@H]1CN(C)CC1CCCCC1`, the inhibition was -7.22%.
In the case of `Cc1ccc(C(=O)N2CCN(S(=O)(=O)N3CCOCC3)CC2)cc1`, the inhibition was -14.3%.
As for `Cn1c2c(c(=O)n(C)c1=O)C(c1cccc(F)c1)C(C#N)=C(N)O2` (configuration not stated), the figure is 80.9% (active); as for `C[C@@H]1CCCCO[C@H](CN(C)C(=O)Nc2ccccc2)[C@H](C)CN([C@H](C)CO)C(=O)c2cc(N(C)C)ccc2O1`, 0.535%.
The value for `C[C@@H]1CCCCO[C@@H](CN(C)C(=O)C2CCCCC2)[C@H](C)CN([C@H](C)CO)C(=O)c2cc(NC(=O)c3ccccc3)ccc2O1` was -4.75%.
As for `CCC(=O)N(C)C[C@H]1Oc2cc(-c3ccc(C)cc3)ccc2S(=O)(=O)N([C@@H](C)CO)C[C@H]1C`, the figure is -11.2%.
For the compound `CCCNC(=O)N[C@H]1C=C[C@@H](CC(=O)NC2CCCCC2)O[C@H]1CO`, the inhibition is -18.5%.
With `COc1ccc(-c2ccc(CCC(=O)O)n2NC(=O)c2ccc(C(C)(C)C)cc2)cc1`, the inhibition was 43.5% (active).
As for `CO[C@H]1CN(C)C(=O)c2ccc(NS(C)(=O)=O)cc2OC[C@@H](C)N(Cc2ccccc2)C[C@H]1C`, the figure is 4.39%; as for `O=C(C1CCCCC1)N1C[C@@H]2N[C@H](C1)C2c1ccc(-c2cccc(F)c2)cc1` (some centres not stated), -62.3% and -12.6%.
For `Cc1cccc(-c2ccc(C3[C@@H]4CN(C(=O)Nc5ccc(C(F)(F)F)cc5)C[C@H]3N4)cc2)c1` (some centres not stated), the inhibition is 92.4% (active) and 92.8% (active).
As for `CCNC(=O)Nc1ccc2c(c1)C(=O)N(C)[C@@H]1CC[C@@H](CC(=O)NC3CCCCC3)O[C@H]1CO2`, the figure is 1.93%.
For the compound `CNC[C@H]1Oc2ccc(NS(=O)(=O)c3ccc(F)cc3)cc2CC(=O)N([C@H](C)CO)C[C@H]1C`, the inhibition was -12.8%.
With `O=C(C[C@H]1C=C[C@H](NC(=O)c2cnccn2)[C@@H](CO)O1)NCc1ccccc1F`, the inhibition is -5.81%.
